Test results published in the supplement of paper PMC10037445.
In all, about 2,900 compounds were measured (“NF-kB SEAP reporter activity, fold change vs agonist alone”: median about 0.99, highest 2% from about 2.6 on). Many of the other results were omitted from the sample, so the highest values are more common in it than they were.

How the values were obtained:
RAW-Dual [1] = assay: NF-kB SEAP reporter activity, fold change vs agonist alone; higher = enhanced NF-kB activity; conditions: library stock concentration (final ~1000-fold dilution): 10 mM, cytotoxicity flag (confluency mask): not cytotoxic
Summary of the method: (§1)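 Reporter activity is given as fold change relative to agonist-alone wells. To measure it, 50 nL of library stock was pin-tooled onto RAW-Dual macrophages (50,000 cells/well, DMEM, 384-well plates), a PRR agonist followed 1 h later, and cells stayed at 37 °C, 5% CO2. Twenty hours on, supernatant was assayed for IRF (QuantiLuc luminescence) and NF-κB (QuantiBlue, 620 nm absorbance), and wells under 70% of agonist-control IncuCyte confluency in both mask sets were marked cytotoxic.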

RAW-Dual [2] = assay: NF-kB SEAP reporter activity, fold change vs agonist alone; cytotoxicity flag (confluency mask): not cytotoxic; higher = enhanced NF-kB activity
Summary of the method: as §1

[3] = agonist: ODN 1826 (TLR9) 0.5 ug/mL
[4] = agonist: Pam2CSK4 (TLR2/6) 0.1 ug/mL
[5] = agonist: Pam3CSK4 (TLR2/1) 0.1 ug/mL

SMILES	NF-kB SEAP reporter activity (RAW-Dual [1]; agonist: MPLA (TLR4) […])	NF-kB SEAP reporter activity (RAW-Dual [2]; agonist: LPS (TLR4) 0.1 ug/mL)	NF-kB SEAP reporter activity (RAW-Dual [2]; [3])	NF-kB SEAP reporter activity (RAW-Dual [2]; [4])	NF-kB SEAP reporter activity (RAW-Dual [2]; [5])	NF-kB SEAP reporter activity (RAW-Dual [1]; agonist: Imiquimod (TLR7) […])
COc1ccc(CCN(C)CCCC(C#N)(c2ccc(OC)c(OC)c2)C(C)C)cc1OC.Cl (centres undefined) (library stock concentration (final ~1000-fold dilution): 10 mM)		1.06	0.89	0.949	1.04	
Cc1ccc([N+](=O)[O-])cc1S(=O)(=O)N(C)C (library stock concentration (final ~1000-fold dilution): 10 mM)		1.07	0.867	0.994	1.36	
Cc1ccc([N+](=O)[O-])cc1S(=O)(=O)N(C)C	1.14					0.951
CN1CC(=O)N2C(Cc3c([nH]c4ccccc34)C2c2ccc3c(c2)OCO3)C1=O (centres undefined)	0.984					0.955
O=S(=O)(NCCSSCCNS(=O)(=O)c1cc(Cl)ccc1Cl)c1cc(Cl)ccc1Cl (library stock concentration (final ~1000-fold dilution): 10 mM)		0.705	0.705	0.573	0.312	
Cc1cc([N+](=O)[O-])ccc1NS(=O)(=O)c1cc(Cl)ccc1Cl	1.41					1.01
Cc1cc([N+](=O)[O-])ccc1NS(=O)(=O)c1cc(Cl)ccc1Cl (library stock concentration (final ~1000-fold dilution): 10 mM)		3.09	0.67	0.323	0.349	
CCOc1ccc(Cc2cc(C34OCC(CO)(O3)C(O)C(O)C4O)ccc2Cl)cc1 (centres undefined) (library stock concentration (final ~1000-fold dilution): 10 mM)		0.975	1.1	1.13	0.829	
COc1ccc(CCN(C)CCCC(C#N)(c2ccc(OC)c(OC)c2)C(C)C)cc1OC.Cl (centres undefined)	1.03					0.98
COC(C)Cn1c(=O)n(C)c2cnc3ccc(-c4cncc(C(C)(C)O)c4)cc3c21 (centres undefined) (library stock concentration (final ~1000-fold dilution): 10 mM)		1.84	1.26	0.476	1.03	
CCOc1ccc(Cc2cc(C34OCC(CO)(O3)C(O)C(O)C4O)ccc2Cl)cc1 (centres undefined)	1.09					
CN1CC(=O)N2C(Cc3c([nH]c4ccccc34)C2c2ccc3c(c2)OCO3)C1=O (centres undefined) (library stock concentration (final ~1000-fold dilution): 10 mM)		1.17	1.18	1.13	1.11	
O=S(=O)(NCCSSCCNS(=O)(=O)c1cc(Cl)ccc1Cl)c1cc(Cl)ccc1Cl	1.03					1.13
